Measured values reported in PubChem BioAssay (NCATS).
Results filed as inconclusive are left out. Values without a mark were called inactive. Active and inactive are the calls of the source. Calls come from the whole dose curve; as a rule, active = well fitted inhibition curve with a large enough effect; inconclusive = small, poorly fitted or top-dose-only effect; inactive = flat fitted curve, though single readings scatter.

Experiment: BET inhibitor-based combinations targeting novel dependencies in MECOM-rearranged (r) AML: AML-191 cell line (AID 2202236; note: nearly all actives have a fitted effect of over 35% in size;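 for viability (% of control): plate controls were vehicle wells for no effect and wells without cells for full effect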)
Settings: AML-191 viability, CellTiter-Glo luminescence, 48 h; series mostly up to 46 µM; viability (% of control): at the top concentration
Source text: Ecotropic viral insertion site 1 (EVI1) is located on chromosome 3q26.2 as part of the MECOM (MDS and EVI1 complex) locus. Under normal hematopoiesis, EVI1 is a regulator of hematopoietic stem cell maintenance and self-renewal and EVI1 levels decrease as the cells differentiate. In approximately 5-10% of de novo acute myeloid leukemia (AML) EVI1 is aberrantly expressed, including Chromosomal inv(3)(q21;q26.2) or t(3;3)(q21;q26.2) alterations (MECOM-r) that account for about 50% of AML with EVI1 overexpression 31. AMLs with high levels of EVI1 have a poor prognosis and an overall survival time averaging between 10-14 months. EVI1 overexpression confers resistance in leukemia cells, highlighting the need to develop new targeted therapies for EVI1 overexpressing AMLs.
Here, we performed an unbiased chemical drug screening by evaluating the single agent activity of a collection of 2,480 oncology-focused, approved and investigational drugs (NCATS Mechanism Interrogation Plates, MIPE v5.0) against a panel of seven AML cell lines. These included four MECOM-r cell-lines (AML-191, AML-194, UCSD-AML1 and HNT-34) and three non-MECOM-r AMLs (MV4-11, OCI-AML3 and SET-2). Exploiting the mechanistic redundancy built in the library, we identified target-level sensitivities in MECOM-r AML cells and relative activity as compared to other AML subtypes.
A collection of 2480 mechanistically annotated dugs (MIPE v5.0) was used to screen four 3q26.2 rearranged AML cell lines and three non-3q26.2 rearranged AML cell lines. This library purposely exploits redundancy by including multiple inhibitors of key onco-targets, while simultaneously encompassing mechanistic diversity, targeting more than 800 distinct mechanisms of action. Briefly, cells were seeded in 5 uL of growth media using a Multidrop Combi dispenser into 1536 well white polystyrene tissue culture treated plates (Corning) at a density of 500cells/well. For each cell-line, for each of the 2480 drugs in MIPE v5.0 library, an 11-point dose curve was generated via a 1536 pin-tool. Plates were incubated for 48 hr at standard incubator conditions, covered by a stainless steel gasketed lid to prevent evaporation. Cell viability was determined by luminescence based, Cell Titer Glo assay (Promega). In detail, 3 uL of Cell Titer Glo were added to each well and plates were incubated at room temperature for 15 min with a stainless-steel lid in place. Luminescence readings were taken using a Viewlux (PerkinElmer) with a 2 s exposure time per plate. Compound dose-response curves were normalized to DMSO and empty well controls on each plate. Quantitative drug activity data from dose-response curves was determined utilizing area Under the Curve (AUC) and Z-transformed AUC (Z-AUC, a mean-centering transformation applied to each individual cell-line screened).
Potency is the fitted concentration of half-maximal effect.

Row | Compound | Potency | viability (% of control)
1 | COc1cc(-c2nn(C3CCC(N4CCN(C(C)=O)CC4)CC3)c3ncnc(N)c23)ccc1NC(=O)c1cc2ccccc2n1C (stereo not given) | 5.9 µM (active) | 
2 | CCN1CCN(Cc2ccc(NC(=O)c3ccc(C)c(NC(=O)c4cncc(-c5cccs5)c4)c3)cc2C(F)(F)F)CC1 | 1.05 µM (active) | 
3 | Cc1cc(C(=O)Nc2cc(Oc3ccc4nc(NC(=O)C5CC5)cn4n3)ccc2C)n(C)n1 | 6.61 µM (active) | 
4 | Cc1cn([C@@H]2C[C@@H](O)[C@H](CO)O2)c(=O)[nH]c1=O |  | 106%
5 | CC(C)[C@H](CO)Nc1nc(Nc2cccc(Cl)c2)c2ncn(C(C)C)c2n1 | 14.8 µM (active) | 
6 | Cc1nnc(NS(=O)(=O)c2ccc(N)cc2)s1 |  | 97.8%
7 | OC(CCN1CCCCC1)(c1ccccc1)C1CC2C=CC1C2 (stereo not given) |  | 91%
8 | CN(C)c1nc(N(C)C)nc(N(C)C)n1 |  | 110%
9 | O=C1c2ccccc2-[n+]2ccc3c([nH]c4ccccc43)c21 | 1.66 µM (active) | 
10 | COc1c(C)c2c(c(O)c1C/C=C(\C)CCC(=O)O)C(=O)OC2 | 1.05 µM (active) | 
11 | CC1CNc2c(cccc2S(=O)(=O)N[C@@H](CCCN=C(N)N)C(=O)N2CC[C@@H](C)C[C@@H]2C(=O)O)C1 (stereo not given in full) |  | 109%
12 | Cc1nn(C)c(COc2ccc(N3CCN(S(=O)(=O)N(C)C)CC3)cc2)c1-c1cccc2c(CCCOc3cccc4ccccc34)c(C(=O)O)n(CCN3CCOCC3)c12 |  | 104%
13 | COC(=O)[C@@H]1[C@H]2C[C@H]3c4[nH]c5ccccc5c4CCN3C[C@@H]2CC[C@@H]1O |  | 93.1%
14 | COc1ccc(COc2cc3oc(=O)c4cc(C(C)O)ccc4c3cc2OC)cc1 (stereo not given) | 20.9 µM (active) | 
15 | O=C1NC(=O)C(c2cnc3ccccn23)=C1c1cn2c3c(cccc13)CN(C(=O)N1CCOCC1)CC2 | 0.525 µM (active) | 
16 | Nc1nc(N)nc(-c2cc(Cl)ccc2Cl)n1 |  | 105%
17 | CC1=NN(c2ccccc2)C(=O)C1 |  | 105%
18 | OC[C@@H](O)[C@@H](O)[C@H](O)[C@@H](O)CO |  | 99%
19 | CC1COC2(CCN(c3nc(=O)c4cc(C(F)(F)F)cc([N+](=O)[O-])c4s3)CC2)O1 (stereo not given) |  | 109%
20 | CN(C[C@@H]1COCCO1)S(=O)(=O)Nc1ccc2ccc3ncc(-c4cnn(C)c4)cc3c(=O)c2c1 | 6.61 µM (active) | 

Row | Compound | Potency | viability (% of control)
21 | Nc1ncnc2c1nc(Cl)n2[C@@H]1O[C@H](CO)[C@@H](O)[C@@H]1O | 3.72 µM (active) | 
22 | O=C1c2c(O)ccc(O)c2C(=O)c2c(NCCNCCO)ccc(NCCNCCO)c21 | 0.372 µM (active) | 
23 | COC(=O)N(C)c1c(N)nc(-c2nn(Cc3ccccc3F)c3ncccc23)nc1N |  | 103%
24 | C[C@H](CCC(=O)O)[C@H]1CCC2C3C[C@H](O)[C@@H]4C[C@H](O)CC[C@]4(C)C3CC[C@@]21C (stereo not given in full) |  | 104%
25 | Cc1csc(NC(=O)c2sc3nc4c(c(C(F)(F)F)c3c2N)CCC4)n1 |  | 86.1%
26 | O=c1c(-c2ccc(O)cc2)coc2cc(O)ccc12 |  | 84.4%
27 | Cc1cc(Nc2cc(N3CCN(C)CC3)nc(/C=C/c3ccccc3)n2)n[nH]1 | 2.09 µM (active) | 
28 | Nc1ncnc2ccccc12 |  | 110%
29 | CC[C@]1(O)CC2CN(CCc3c([nH]c4ccccc34)[C@@](C(=O)OC)(c3cc4c(cc3OC)N(C)[C@H]3[C@@](O)(C(=O)OC)[C@H](OC(C)=O)[C@]5(CC)C=CCN6CC[C@]43[C@@H]65)C2)C1 (stereo not given in full) | 0.296 µM (active) | 
30 | C=CC(=O)Nc1cccc(Nc2nc(Nc3ccc(Oc4ccnc(C(=O)NC)c4)cc3)ncc2F)c1 | 16.6 µM (active) | 
31 | CNC1CCC(N(Cc2cccc(-c3ccncc3)c2)C(=O)c2sc3c(F)ccc(F)c3c2Cl)CC1 (stereo not given) | 20.9 µM (active) | 
32 | O=C(Nc1cc(C(F)(F)F)cc(C(F)(F)F)c1)c1cc(Cl)ccc1O | 1.18 µM (active) | 
33 | CC1(C)Cc2c(sc(NC(=S)NC(=O)c3ccccc3)c2C(=O)O)CO1 |  | 109%
34 | Cc1nc(-c2ccc(OCC(C)C)c(C#N)c2)sc1C(=O)O |  | 99.6%
35 | COc1ccc(C[C@@H](C)[C@@H](C)Cc2ccc(OC)c(OC)c2)cc1OC | 18.6 µM (active) | 
36 | COc1cc(OC)c2c(=O)[nH]c(-c3cc(C)c(OCCO)c(C)c3)nc2c1 | 16.6 µM (active) | 
37 | COc1ccc(N(C)c2nc(C)nc3ccccc23)cc1 | 0.0093 µM (active) | 
38 | O=C(/C=C/N1C[C@H]2C[C@@H]1CN2c1ccccn1)c1ccccc1O |  | 87.7%
39 | CCN1CCN(c2ccc(Nc3cc(N(C)C(=O)Nc4c(Cl)c(OC)cc(OC)c4Cl)ncn3)cc2)CC1 | 26.3 µM (active) | 
40 | O=C(NOCC1CC1)c1ccc(F)c(F)c1Nc1ccc(I)cc1Cl | 11.8 µM (active) | 
